# Compound activity (PubChem)
# Lassa entry inh: Lassa virus entry inhibition. 300,000 tested, 1.2% active. AID 540256. Potency, µM (doses to about 37.9 µM), for inactives: top-dose activity change, negative = inhibition, hits mostly inhibitors. Lassa virus pseudotype entry inhibition, cell reporter; calls by dose curve; tested in HEK293 cells; note: potency is the fitted concentration of half-maximal effect; % is set by controls: 0 for no effect and ±100 for the full control effect; nearly all actives have a fitted effect of over 50% in size
# Shiga inhibitor: Shiga toxin inhibition; Vero cells, Shiga toxin protein synthesis inhibition reporter; inhibition, % at 38.7 µM; 290,000 tested, 9.2% active; AID 2315; in the data active = inhibition mostly above about 28%, no sharp cut-off; inactive = mostly below about 43%; note: 0% is about no effect
# VACV Venus inh: vaccinia inhibition (Venus reporter); 330,000 tested, 0.46% active; Vaccinia virus Venus reporter expression, fluorescence; Potency, µM (doses to about 36.5 µM), inactives show at the top dose activity change, negative = inhibition, actives largely listed as inhibitors; AID 720580; calls by dose curve; tested in A549 cells; note: potency is the fitted concentration of half-maximal effect; % is set by controls: 0 for no effect and ±100 for the full control effect; nearly all actives have a fitted effect of over 30% in size
# Marburg entry inh: inhibitors of Marburg virus binding or cell entry | Marburg virus pseudotyped entry inhibition, cell reporter | Potency, µM (highest dose often 37.8 µM), for the others: at the highest dose activity change, negative = inhibition, hits mostly inhibitors | 300,000 tested, 1.8% active | AID 540276; calls by dose curve; tested in HEK293 cells; note: potency is the fitted concentration of half-maximal effect; % is set by controls: 0 for no effect and ±100 for the full control effect
# Vaccinia mCherry: vaccinia inhibition (mCherry reporter); Vaccinia virus mCherry reporter infection, fluorescence; Potency, µM (top dose mostly 36.5 µM), inactives show at the top dose activity change, negative = inhibition, hits mostly inhibitors; AID 720579; 310,000 tested, 0.63% active; calls by dose curve; tested in A549 cells; note: potency is the fitted concentration of half-maximal effect; % is set by controls: 0 for no effect and ±100 for the full control effect; nearly all actives have a fitted effect of over 35% in size
# Cycloheximide cs: affects cycloheximide protein synthesis inhibition readout, counter-screen; cell reporter, cycloheximide protein synthesis inhibition counterscreen; max response, %; 300,000 tested, 12% active; AID 2314; in the data active = max response mostly above about 13%, no sharp cut-off; inactive = mostly below about 14%; note: read at 38.3 µM for the half of the compounds with a filed dose; 0% is about no effect
# * = called active by the depositor; i = inactive; u = inconclusive; x = no result given; [ ] = another dose, or the depositor's remark. The sample as a whole holds a higher share of hits than the screen did.
SMILES,Lassa entry inh,Shiga inhibitor,VACV Venus inh,Marburg entry inh,Vaccinia mCherry,Cycloheximide cs
CS(=O)(=O)c1cc([N+](=O)[O-])c(Sc2nc3ccccc3[nH]2)c([N+](=O)[O-])c1,20%,3,x,13µM*,x,15
COc1cccc(NC(=O)C(=O)NCc2ccncc2)c1,12%[46.1 µM],78*,-8%,u,i,29*
Cc1csc2nc(COc3ccccc3NC(=O)c3ccccc3Cl)cc(=O)n12,-3%[46.1 µM],x,-13%,7%[46.1 µM],-21%,x
Cn1cc([N+](=O)[O-])c(C(=O)Nc2ccc(Br)cn2)n1,14%,52*,x,3%,x,25*
O=C(COC(=O)c1ccccc1Nc1cccc(C(F)(F)F)c1)NCc1ccco1,u,36,-5%,2%[46.1 µM],-18%,17*
COc1ccc(/C=N/NC(=O)c2ccc[nH]2)cc1,x,77*,x,x,x,29*
CCOc1ccc(NC(=O)CC2C(=O)N(c3ccc(OC)cc3)C(=O)N2CCC2=CCCCC2)cc1 (stereo not drawn),-24%[46.1 µM],x,-3%,u,-9%,x
Cc1ccc(CNC(=O)CSCc2ccccc2)cc1,10%,71*,x,2%,x,29*
Cc1ccc(S(=O)(=O)n2nccc2-c2c(-c3ccc(Cl)cc3)noc2C)cc1,u,-3,1%[7.34 µM],u,u,-1
CNC(=O)c1cc2c(ccc3ccccc32)o1,x,81*,x,x,x,33*
O=c1c2c([nH]n1-c1ccccc1)CCSC2,4%[46.1 µM],3,-4%,u,u,1
CCOc1cc(C2NC(=O)N(C)C(C)=C2[N+](=O)[O-])ccc1OC(C)=O (stereo not drawn),x,2,x,x,x,1
Cc1cc(C)cc(OCC(=O)NCC2CCCO2)c1 (stereo not drawn),7%,100*,-7%,5%,i,24*
COc1cccc(NC(=O)CCc2c(C)nn(-c3ccc(N4CCOCC4)nn3)c2C)c1,1%[46.1 µM],23,-3%,4%[46.1 µM],-11%,11
Cc1cnc(C(=O)Nc2ccc(OC(F)(F)F)cc2)cn1,x,48*,x,x,x,27*
Cc1ccc(OCCNC(=O)/C=C/c2ccco2)cc1C,x,78*,x,x,x,10
COc1ccc(CCNC(=O)COc2ccc(C)nc2[N+](=O)[O-])cc1,x,-16,x,x,x,-2
CCOc1cccc(OCCCn2c(-c3ccc(Br)cc3)nc3ccccc3c2=O)c1,-1%[46.1 µM],x,-3%,6%[46.1 µM],-1%,x
CC(C)N(N=Nc1ccc([N+](=O)[O-])cc1)C(C)C,-9%,-4,-5%,18%,i,-1
CC(C)(C)c1ccc(O[C@@H]2[C@H](O)CO[C@H]2/C=C/C#Cc2ccccc2)cc1,x,x,x,-9%[14.2 µM],x,x
Cc1nc2ccccc2nc1OCc1cccc(Cl)c1,17%,-4,-18%,4%,-1%,-4
N/C(=N\OC(=O)c1ccco1)c1cccc(Br)c1,u,154*,x,-7%,x,40*
COC(=O)NC(C)N1C(=O)C2C3C=CC(C3)C2C1=O (stereo not drawn),3%[46.1 µM],41,-17%,2%[46.1 µM],-3%,7
N#Cc1cc2sc3nc4ccccc4n3c2cc1C#N,x,-19,x,-2%,x,-4
COc1ccc(-c2cc3nc(C)c(CCC(=O)NC(C)c4ccccc4)c(C)n3n2)c(OC)c1 (stereo not drawn),-4%[46.1 µM],x,1%,u,-4%,x
SMILES,Lassa entry inh,Shiga inhibitor,VACV Venus inh,Marburg entry inh,Vaccinia mCherry,Cycloheximide cs
N#Cc1cc([N+](=O)[O-])ccc1N1CCN(c2ccccc2O)CC1,-25%,71*,-11%,3%,-9%,43*
CC(C)N(C(=S)NC1CC2CCC1C2)c1ccccc1 (stereo not drawn),-10%[46.1 µM],-15,-5%,-6%[46.1 µM],-3%,-2
Cc1ccc(C(=O)CSc2nc3ccccc3o2)cc1,35%,50,-13%,14%,-21%,26*
Cc1ccc(SCC(=O)c2c(C)[nH]c3ccccc23)cc1,-26%,35,-5%,22%,-19%,13*
O=C(Nc1ccccn1)Nc1ccccc1[N+](=O)[O-],18%[46.1 µM],47*,-17%,20%[46.1 µM],i,40*
COCCOc1cc(NC(=O)c2cccc(OC)c2)c(Cl)cc1Cl,-7%,33,4%,-19%[46.1 µM],2%,6
CN(C)c1ccc(-c2nnc(SCC(=O)NCc3ccco3)n2C)cc1,x,x,-13%,x,-11%,x
CCSC1=C(C#N)[C@@H](c2cccs2)C(C(=O)OC)=C(C)N1,x,x,x,26%,x,x
CCCOc1ccc(C(=O)OCCN(CC)CC)cc1N,x,x,-8%,x,i,x
CCN(CC)CCCNc1oc(/C=C/c2ccc(OC)c(OC)c2)nc1C#N,16%[46.1 µM],x,-13%,-16%[46.1 µM],-4%,x
